This note sets out measurements from the supplement of paper PMC10811239.

The experiment has as its system LEGO organoid PT (PTEN-/-; TP53-/-). The experiment in a line: bioluminescence (viable cell) signal fold change after vs before treatment, normalised to DMSO (ratio); higher = more tumour cell growth / less inhibition. The conditions noted are these: 10 µM; treatment time 6 days. As for the experimental part: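 Luc2-labelled iPSC-derived glioblastoma-like organoids (LEGOs, genotypes PT = PTEN-/-;TP53-/-, PTCC = plus CDKN2A/B-/-, PTN = plus NF1-/-) were treated with 10 uM drug for 6 days (applied every other day) at 37 C. Bioluminescence imaging was done before treatment and 2 days after the last dose. BLI signals were normalised to the DMSO control on the same day and then to the pre-treatment signal (N=3).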
Take `Cl.CNCC\C=C1\c2ccccc2CCc2ccccc12` [Nortriptyline hydrochloride]: the bioluminescence came out at 0.795.

Turning to `Cl.Cl.OCCOCCN1CCN(C(c2ccccc2)c2ccc(Cl)cc2)CC1` (stereo not drawn) [Hydroxyzine dihydrochloride], the bioluminescence is 1.29.

As to `FC(F)(F)c1ccc(CNc2ccc(Cc3c[nH]c4ncc(Cl)cc34)cn2)cn1` [Pexidartinib], the bioluminescence was 0.7.

`O=C(c1cc(Cc2n[nH]c(=O)c3ccccc23)ccc1F)N1CCN(C(=O)C2CC2)CC1` [Olaparib]: the bioluminescence worked out at 1.23.

Consider `CC(C(=O)O)c1cccc(C(=O)c2ccccc2)c1` (stereo not drawn) [Ketoprofen], for which the bioluminescence was 0.893.

Turning to `COc1ccc(CNc2nc(N3CCC[C@H]3CO)ncc2C(=O)NCc2ncccn2)cc1Cl` [Avanafil], the bioluminescence was 0.905.

In the case of `C[C@@H]1CCN(C(=O)CC#N)C[C@@H]1N(C)c1ncnc2[nH]ccc12` [Tofacitinib], the bioluminescence is 1.24.

`NS(=O)(=O)Cc1noc2ccccc12` [Zonisamide]: the bioluminescence stood at 0.521.

As to `CCc1c2c(nc3ccc(OC(=O)N4CCC(N5CCCCC5)CC4)cc13)-c1cc3c(c(=O)n1C2)COC(=O)[C@]3(O)CC` [Irinotecan], the bioluminescence is 2.7.

For `CCCC(CCC)C(=O)O` [Valproic Acid], the bioluminescence worked out at 1.01.

As for `CS(=O)(=O)OCCCCOS(C)(=O)=O` [Busulfan], the bioluminescence was determined as 2.15.

As for `CSc1ccc2c(c1)N(CCC1CCCCN1C)c1ccccc1S2.Cl` (stereo not drawn) [Thioridazine hydrochloride], the bioluminescence turned out to be 0.68.

Take `Clc1ccc2c(c1)C(N1CCNCC1)=Nc1ccccc1O2` [Amoxapine]: the bioluminescence was 0.902.

For `CO[C@H]1/C=C/O[C@@]2(C)Oc3c(C)c(O)c4c(O)c(c(/C=N/N5CCN(C6CCCC6)CC5)c(O)c4c3C2=O)NC(=O)/C(C)=C\C=C\[C@H](C)[C@H](O)[C@@H](C)[C@@H](O)[C@@H](C)[C@H](OC(C)=O)[C@@H]1C` [Rifapentine], the bioluminescence was determined as 3.28.

For the compound `CC(C)Cc1ccc(C(C)C(=O)O)cc1` (stereo not drawn) [Ibuprofen], the bioluminescence is 1.56.

For the compound `CC[C@@]1(O)C(=O)OCc2c1cc1n(c2=O)Cc2cc3c(CN(C)C)c(O)ccc3nc2-1.Cl` [Topotecan hydrochloride], the bioluminescence was 1.39.

With `CC(=O)OCC(=O)[C@@]1(O)CC[C@H]2[C@@H]3CCC4=CC(=O)C=C[C@]4(C)[C@H]3[C@@H](O)C[C@@]21C` [Prednisolone-21-acetate], the bioluminescence was 0.578.

As for `CC[C@H](C)C(=O)O[C@H]1C[C@@H](C)C=C2C=C[C@H](C)[C@H](CC[C@@H]3C[C@@H](O)CC(=O)O3)[C@H]21` [Lovastatin], the bioluminescence turned out to be 1.33.

As for `Cl.O.O=C1Cc2cc(CCN3CCN(c4nsc5ccccc45)CC3)c(Cl)cc2N1` [Ziprasidone hydrochloride monohydrate], the bioluminescence was 0.909.

As for `CNC(=O)c1cc(Oc2ccc(NC(=O)Nc3ccc(Cl)c(C(F)(F)F)c3)cc2)ccn1.Cc1ccc(S(=O)(=O)O)cc1` [Sorafenib tosylate], the bioluminescence is 0.401.

Turning to `COc1cc2ncnc(Nc3ccc(F)c(Cl)c3)c2cc1OCCCN1CCOCC1` [Gefitinib], the bioluminescence was found to be 1.78.

Turning to `Cc1nc2n(c(=O)c1CCN1CCC(c3noc4cc(F)ccc34)CC1)CCCC2O` (stereo not drawn) [Paliperidone], the bioluminescence is 1.4.

In the case of `Cl.N=C1CCCN1Cc1[nH]c(=O)[nH]c(=O)c1Cl` [Tipiracil hydrochloride], the bioluminescence was 0.741.

For `CCCCCCCCCCC[C@@H](C[C@@H]1OC(=O)[C@H]1CCCCCC)OC(=O)[C@H](CC(C)C)NC=O` [Orlistat], the bioluminescence was determined as 1.4.

Turning to `CC(C)Oc1ccc(-c2nc(-c3cccc4c3CC[C@@H]4NCCO)no2)cc1C#N` [Ozanimod], the bioluminescence is 0.725.

As to `C[C@]12C=CC(=O)C=C1CC[C@@H]1[C@@H]2[C@@H](O)C[C@@]2(C)[C@H]1CC[C@]2(O)C(=O)CO` [Prednisolone], the bioluminescence was determined as 0.904.

Consider `CO[C@H]1C(=O)[C@]2(C)[C@@H](OC)C[C@H]3OC[C@@]3(OC(C)=O)[C@H]2[C@H](OC(=O)c2ccccc2)[C@]2(O)C[C@H](OC(=O)[C@H](O)[C@@H](NC(=O)OC(C)(C)C)c3ccccc3)C(C)=C1C2(C)C` [Cabazitaxel], for which the bioluminescence is 1.15.

On to `CCCc1nc(C)c2c(=O)[nH]c(-c3cc(S(=O)(=O)N4CCN(CC)CC4)ccc3OCC)nn12` [Vardenafil], for which the bioluminescence was 1.36.

For `CCC1(c2ccccc2)C(=O)NCNC1=O` [Primidone], the bioluminescence was 0.985.

Regarding `CN[C@H]1CC[C@@H](c2ccc(Cl)c(Cl)c2)c2ccccc21.Cl` [Sertraline hydrochloride], the bioluminescence was determined as 0.66.

In the case of `C#Cc1cccc(Nc2ncnc3cc(OCCOC)c(OCCOC)cc23)c1` [Erlotinib], the bioluminescence was 0.504.

As for `Cl.O=c1n(CCCN2CCN(c3cccc(Cl)c3)CC2)nc2ccccn12` [Trazodone hydrochloride], the bioluminescence is 1.97.

With `COC(=O)C1=C(C)NC(C)=C(C(=O)OCCN(C)Cc2ccccc2)C1c1cccc([N+](=O)[O-])c1.Cl` (stereo not drawn) [Nicardipine hydrochloride], the bioluminescence was 0.99.

Take `CO[C@@H]1[C@H](N(C)C(=O)c2ccccc2)C[C@H]2O[C@]1(C)n1c3ccccc3c3c4c(c5c6ccccc6n2c5c31)C(=O)NC4` [Midostaurin]: the bioluminescence turned out to be 0.527.

As to `Nc1nnc(-c2cccc(Cl)c2Cl)c(N)n1` [Lamotrigine], the bioluminescence is 0.852.

In the case of `Cc1cnc(NC(=O)C2=C(O)c3ccccc3S(=O)(=O)N2C)s1` [Meloxicam], the bioluminescence was 0.756.

`C[C@H](C(=O)O)c1cccc(C(=O)c2ccccc2)c1` [(S)-(+)-Ketoprofen]: the bioluminescence stood at 0.793.

As to `Nc1[nH]c(=O)ncc1F` [Fluorocytosine], the bioluminescence is 2.51.
